According to PubChem BioAssay AID720553 (National Center for Advancing Translational Sciences (NCATS), 2013):
Screen size: about 340,000 compounds; about 3,300 (0.97%) were called active. Only a selection was taken, and actives are over-represented in it overall. A number with no mark means an inactive call.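 Rule for the calls: active = maximum activity change below -70%; inconclusive = maximum activity change from -70% to -50%; inactive = maximum activity change above -50%.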
% is set by controls: 0 for no effect and ±100 for the full control effect.

These compounds were tested on Potassium voltage-gated channel subfamily H member 2, brain isoform KCNH2 3.1 (human) (assay: qHTS for Inhibitors of KCHN2 3.1: Mutant qHTS). Conditions: U2OS KCNH2 3.1, thallium flux FluxOr; active compounds read low.
Outline: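 Virally transduced U2OS (3.1 isoform, 4 h infection in dark at RT) → overnight 37 C → FluxOr + Red40 in HBSS/HEPES, 45 min → stimulation buffer, 2 min kinetic read → rate constant vs DMSO controls.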
`CCCCN(C(C)=O)c1ccc2c(c1)C1CC2CCN1Cc1ccccc1` (centres undefined) was tested, and the activity change was 0.966%. Compound `Cc1ccccc1C#CC1=CC(=O)CC(C)(C)C1` has an activity change of -7.29%. Work on `Cc1noc(C)c1COc1cccc(C(=O)Nc2cccnc2)c1` yielded an activity change of 5.81%. Compound `O=[N+]([O-])c1ccc(C(S(=O)(=O)Cc2ccccc2)S(=O)(=O)Cc2ccccc2)cc1` has an activity change of -21.9%. `COc1ccc(S(=O)(=O)N2CCC(C(=O)NCCC(=O)NCCc3cccc(F)c3)CC2)cc1` gave an activity change of -0.519%. With `COc1cccc(OC)c1C(=O)Nc1c(C(=O)N2CCN(c3ccccn3)CC2)oc2ccccc12` the activity change was -4.91%. `C[C@@H]1CN([C@@H](C)CO)C(=O)CCCn2nncc2CO[C@H]1CN(C)C(=O)Nc1ccc(C(F)(F)F)cc1` gave an activity change of -12.6%. `O=C(c1ccc(F)cc1)C1CCN(Cc2cn[nH]c2-c2ccccc2)CC1` was tested, and the activity change was -104% (active). Compound `CCC1CCC2(CC1)NC(=O)N(CC(=O)Nc1ccc(OC)cc1)C2=O` (centres undefined) has an activity change of 10.2%. `Cc1ccc(-n2c(SCC(=O)NCCC3=CCCCC3)nc3n[nH]c(C)c3c2=N)cc1Cl` gave an activity change of -4.71%. `CC(=O)Nc1ccc(SCC(=O)NC(=O)c2ccc(Cl)cc2)cc1` was tested, and the activity change was -9.69%. `Nc1cccc(OCCCCCOc2cccc(N)c2)c1` was tested, and the activity change was -1.75%. For `Cc1ccc([C@H]2C[C@H](O)[C@@H](n3cc(COC(=O)c4ccccc4)nn3)CN2C(=O)C2CCCCC2)cc1`, the activity change was -7.68%. In the case of `COc1ccc2nc(-c3ccccn3)ccc2c1`, the activity change is reported as 6.65%. `O=C(O)CCCN1C(=O)C2C3c4ccccc4C(c4ccccc43)[C@@H]2C1=O` (some centres undefined) was tested, and the activity change was -134% (active). Work on `C[C@@H]1CN([C@@H](C)CO)C(=O)c2c(c3ccccc3n2C)-c2ccccc2CO[C@H]1CN(C)C(=O)C1CC1` yielded an activity change of 14.8%. `CCOc1ccc(CC(=O)NC2CCN(Cc3ccccc3)CC2)cc1` was tested, and the activity change was 19.9%. In the case of `O=C1CCC(=O)N1CCC(=O)N(C(=O)NC1CCCCC1)C1CCCCC1`, the activity change is reported as -16.1%. Work on `O=C(NCc1nnnn1-c1ccc(Cl)cc1)c1ccc2c(c1)OCO2` yielded an activity change of -10.1%. `CC(Sc1ccc(S(=O)(=O)N2CCN(C)CC2)cn1)C(=O)NC1CCCC(C)C1C` (centres undefined) was tested, and the activity change was -1.67%. For `O=C(Nc1cccc(C(=O)O)c1)/C(=C\c1ccccc1)NC(=O)c1ccc(Br)o1`, the activity change was 3.42%. `CC(=O)c1ccccc1NC(=O)COC(=O)C1COc2ccccc2O1` (centres undefined) showed an activity change of -5.39%. For `CSc1ccc(NC(=O)N2CC(C)OC(C)C2)cc1` (centres undefined), the activity change was 8.24%. With `COc1cc(OC)cc(C(=O)Nc2ccc(-c3nc4ccccc4o3)c(O)c2)c1` the activity change was -93.4% (active). Compound `CSC1=NN(c2ccccc2)CN(c2ccccc2)N1C` has an activity change of -1.49%. Work on `Cc1cc(Cl)ccc1C(=O)C1CCCN(C(=O)c2ccc3c(c2)OCO3)C1` (centres undefined) yielded an activity change of 1.67%. In the case of `O=C(Nc1ccc(C(=O)O)cc1)/C(=C/c1ccc([N+](=O)[O-])cc1)NC(=O)c1ccccc1`, the activity change is reported as 0.484%. `COc1cc(-c2noc(C3CCCN(S(=O)(=O)c4cccc(Cl)c4)C3)n2)cc(OC)c1OC` (centres undefined) was tested, and the activity change was -93.6% (active). For `COc1ccc(C(CNC(=O)CSc2ccccc2)N2CCOCC2)cc1` (centres undefined), the activity change was 1.87%. For `O=S(=O)(c1cccc(C(F)(F)F)c1)N1c2ccccc2-n2cccc2C1c1cccnc1` (centres undefined), the activity change was -17.4%. In the case of `COc1ccc(-n2cc(CNC3CCOCC3)c(-c3cccc(F)c3)n2)cc1`, the activity change is reported as -75% (active). `N=c1n(CCc2ccccc2)c2ccccc2n1Cc1ccccc1F` showed an activity change of -48.9%. `O=C(O)c1c(NC(=O)N2CCCC2)sc2c1CCCC2` gave an activity change of -0.215%. In the case of `S=C(NN=Cc1ccccn1)Nc1ccccn1`, the activity change is reported as -6.69%. Work on `Cc1ccccc1Nc1nc(N)nc(CN2CCN(c3ccccn3)CC2)n1` yielded an activity change of -0.0863%. In the case of `Cc1ccc(C(=O)NNc2ncnc3ccccc23)cc1`, the activity change is reported as -135% (active). `Nc1ccc2nc3c(=O)[nH]c(=S)[nH]c3nc2c1` was tested, and the activity change was -92.4% (active). With `COc1cccc(CNC(=O)CCC2CCCN(Cc3ccc(OC(F)F)cc3)C2)c1` (centres undefined) the activity change was -93.7% (active). `O=C(Cc1cccs1)Nc1nnc(C2CC2)s1` was tested, and the activity change was -217% (active). In the case of `O=[N+]([O-])c1ccc(N2CCN(CC(O)COc3ccccc3)CC2)cc1` (centres undefined), the activity change is reported as -90.3% (active). `CCCCC(c1nnnn1CS(=O)(=O)c1ccc(C)cc1)N1CCC(C(N)=O)CC1` (centres undefined) showed an activity change of 5.52%. Work on `C[C@H]1CN(c2ccc(Br)cc2)C(=O)[C@@H]1CC(=O)Nc1ccc(Br)cc1` yielded an activity change of 0.444%. `COc1cccc(CC2(CO)CCCN(CC3=Cc4cc(OC)ccc4OC3)C2)c1` (centres undefined) gave an activity change of -14.2%. Work on `O=C(CN1CCCCC1)Nc1ccccc1C(=O)NC1CC1` yielded an activity change of -2.8%. `COC(=O)c1ccc(Cc2ccccc2)o1` gave an activity change of 10.6%. With `O=C(NCc1ccccc1CN1CCCC1)c1cccc(S(=O)(=O)Nc2ccc(F)cc2)c1` the activity change was -81.1% (active). With `C=CCOc1cccc(C2C(C(=O)c3ccc(C)o3)=C(O)C(=O)N2CCN2CCOCC2)c1` (centres undefined) the activity change was -2.42%. `O=C(COc1ccc(S(=O)(=O)N2CCCC2)cc1[N+](=O)[O-])N1CCCCC1` was tested, and the activity change was -5.01%. `CCC(CC)COC(=O)C1=C(C)NC(=O)NC1c1ccc([N+](=O)[O-])cc1` (centres undefined) was tested, and the activity change was 10.1%. In the case of `CN(Cc1ccccc1)C(=O)CCC1CCN(C(=O)c2ccco2)CC1`, the activity change is reported as -7.93%. With `CC1(C(=O)OCC(=O)Nc2ncc(Cl)cc2Cl)CC1(Cl)Cl` (centres undefined) the activity change was 0.747%. Work on `C[C@@H]1CN([C@@H](C)CO)C(=O)CCCn2nncc2CO[C@@H]1CN(C)S(=O)(=O)c1ccc(-c2ccccc2)cc1` yielded an activity change of 8.36%. In the case of `CC(C)C1C2=C(CC(C)(C)CC2=O)ON1c1ccccc1` (centres undefined), the activity change is reported as -4.1%. `O=C(NCCOc1ccccc1)N1[C@H]2CC[C@@H]1C=C(c1ccc(F)cc1OCc1ccccc1)C2` was tested, and the activity change was -21.8%.
